# p53 reactivation: qHTS assay for re-activators of p53 using a Luc reporter; AID 504706, 2011; H1299 p53-A138V BP100-luciferase reporter, luminescence, 24 h; Potency, µM (titrated, usually from 92.2 µM), for the others: at the highest dose activity change, positive = activation, actives largely listed as activators; 320,000 compounds, 0.063% hits; further: potency means the concentration at half of the fitted maximal effect; % of control where 0% means no effect; nearly all actives have a fitted effect of over 45% in size
#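 p53-null H1299 cells stably carrying temperature-sensitive p53-A138V and a BP100-luciferase reporter were pinned with compounds (4-point, 1:5 series) and held 24 hrs at 37 deg C. Luminescence was read 10 min after detection reagent.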
# CtBP-E1A inh: qHTS Assay for Inhibitors of the CtBP/E1A Interaction. AlphaScreen GST-E1A/His-CtBP binding, 1536-well; hits give low values. activity change, % (test concentration not listed). 340,000 compounds, 0.49% hits. AID 651724, 2012; in the data active means activity change below about -65%; inconclusive means mostly about -30% to -63%; further: on the % scale 0 is the no-effect control and ±100 the full control effect
#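 Protein mix (5X: 125 nM each GST-E1A, His-CtBP) was incubated with pinned compound 2 h at 37 deg C in dark, in 50 mM Tris pH 8.0 buffer with 300 mM NaCl. Glutathione donor and nickel acceptor beads followed; AlphaScreen signal read after 1 h.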
# Gal4-VP16 FLuc: VP16 counterscreen qHTS for inhibitors of ROR gamma transcriptional activity; Drosophila S2 Gal4-VP16 UAS-luciferase, luminescence, 20 h; Potency, µM (titrated, usually from 53.6 µM), without a hit: at the highest dose activity, negative = inhibition, actives largely listed as inhibitors; 310,000 compounds, 3.5% hits;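 further: Gal4-VP16 expression switched on by copper sulfate through the metallothionein promoter; potency means the concentration at half of the fitted maximal effect; on the % scale 0 is the no-effect control and ±100 the full control effect; nearly all actives have a fitted effect of over 50% in size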
# RORg inh: qHTS for inhibitors of ROR gamma transcriptional activity; Nuclear receptor ROR-gamma (Mus musculus), P51450; Drosophila S2 Gal4-RORgamma UAS-luciferase reporter, 20 h; Potency, µM (doses to about 53.6 µM), for the others: at the top dose activity change, negative = inhibition, hits mostly inhibitors; 310,000 compounds, 5.4% hits; further: potency means the concentration at half of the fitted maximal effect; on the % scale 0 is the no-effect control and ±100 the full control effect; nearly all actives have a fitted effect of over 60% in size
#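 Using a luciferase readout, inhibitors were identified by reduced reporter activity in Drosophila cells coexpressing a copper-inducible Gal4–ROR gamma fusion and UAS-driven Photinus luciferase, incubated 20 hr after 700 uM copper sulfate.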
# Six1-Eya2 blk: qHTS Assay for Inhibitors of the Six1/Eya2 Interaction | AID 651725, 2012 | AlphaScreen GST-Six1/His-Eya2 binding, biochemical; hits give low values | 360,000 compounds, 0.56% hits | activity change, % (no concentration beside the values); in the data active means activity change below about -65%; inconclusive means mostly about -30% to -63%; further: on the % scale 0 is the no-effect control and ±100 the full control effect
# Target sequence (O00167 whole entry, looked up): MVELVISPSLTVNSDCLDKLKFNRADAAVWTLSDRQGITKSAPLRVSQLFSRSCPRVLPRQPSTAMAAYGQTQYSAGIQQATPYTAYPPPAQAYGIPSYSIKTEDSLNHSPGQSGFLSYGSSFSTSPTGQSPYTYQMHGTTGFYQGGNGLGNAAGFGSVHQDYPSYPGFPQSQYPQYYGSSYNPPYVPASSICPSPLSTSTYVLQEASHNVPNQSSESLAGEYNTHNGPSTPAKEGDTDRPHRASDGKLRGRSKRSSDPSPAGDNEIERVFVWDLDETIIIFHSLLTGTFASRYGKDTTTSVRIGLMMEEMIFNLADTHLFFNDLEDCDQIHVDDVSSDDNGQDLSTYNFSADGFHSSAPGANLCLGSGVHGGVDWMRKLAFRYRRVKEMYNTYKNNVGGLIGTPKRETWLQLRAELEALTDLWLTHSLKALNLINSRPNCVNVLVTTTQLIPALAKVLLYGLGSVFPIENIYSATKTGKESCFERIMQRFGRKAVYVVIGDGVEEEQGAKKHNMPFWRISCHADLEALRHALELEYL
# Target sequence (Q15475 whole entry, looked up): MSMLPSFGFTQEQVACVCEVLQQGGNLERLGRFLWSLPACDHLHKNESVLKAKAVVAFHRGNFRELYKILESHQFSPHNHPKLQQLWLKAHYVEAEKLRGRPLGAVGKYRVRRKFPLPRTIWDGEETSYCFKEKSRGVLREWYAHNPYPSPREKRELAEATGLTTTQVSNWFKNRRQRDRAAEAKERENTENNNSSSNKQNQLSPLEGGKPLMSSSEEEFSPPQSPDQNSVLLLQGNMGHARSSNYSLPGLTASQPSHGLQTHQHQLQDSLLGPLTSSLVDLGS
#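 Compounds are tested against tagged Six1 and Eya2 proteins bridged by glutathione donor and nickel acceptor beads; after a one-hour incubation at 37 °C without light, AlphaScreen emission is recorded.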
# Numbers without * were called inactive; ? = inconclusive; · = no result shown; [ ] = another dose, or the depositor's remark. A selection: hits, their analogues and other compounds. The true share with any hit is near 5.4%. Unless noted, the call rests on the fitted dose curve; in most records, active means well fitted curve in the direction sought with a large enough effect; inconclusive means small, poorly fitted or top-dose-only effect, or another doubt; inactive means no such curve, though single readings can be large; an effect the other way counts as inactive or inconclusive.
SMILES,p53 reactivation,CtBP-E1A inh,Gal4-VP16 FLuc,RORg inh,Six1-Eya2 blk
Cc1n[nH]c(=S)n(NC(=O)CC(=O)Nn2c(=S)[nH]nc(C)c2=O)c1=O,4%,24,-24%,-37%,-87*
O=C(/C=C/c1ccc(F)cc1)NC(=S)Nc1ccccc1C(=O)NC1CCCCC1,6%,1,13µM*,?,4
CCn1c(-c2ccccc2SC)n[nH]c1=S,2%,18,-11%,14µM*,0
CC(c1ccccc1)C1CC(=O)N(c2ccccc2)C1=O (stereo not drawn),6%,-3,8%,-8%,1
Cc1cccc(NC(=S)N/N=C/c2cccc(O)c2)c1C,2%,-2,14µM*,4.5µM*,-2
CC1Cn2c(nnc2C23CC4CC(CC(C4)C2)C3)S1 (stereo not drawn),2%,7,6%,-11%,2
C[C@@H](CC(=O)O)[C@@H](N)C(=O)O,·,·,1%,11%,·
COc1ccccc1C(=O)Nc1nc2ccccc2s1,-13%,-2,1µM*,0.63µM*,4
COC(=O)COc1ccc(S(=O)(=O)Nc2ccccc2SC)cc1,-4%,4,0%,-1%,-2
C/C(=N\NC(=O)C(c1ccccc1)c1ccccc1)c1ccccn1,27%,-15,1.6µM*,0.63µM*,-12
CCn1c(CC(C)C)n[nH]c1=S,-4%,8,-1%,?,3
CC(C)=CCC1C(=O)N(c2ccccc2)N(c2ccccc2)C1=O,·,·,?,-20%[10 µM],·
NC(=O)c1ccc2c(=O)n3c(-c4cc(Cl)c(N)c(Cl)c4)csc3nc2c1,-4%,-76*,-2%,-10%,-75*
O=C(Nc1nc(-c2cccc3ccccc23)cs1)c1cnccn1,9%,-7,?,14µM*,-2
Cc1cc(-c2ccccc2C(=O)Nc2ccccc2O)on1,-1%,0,-7%,4%,22
CCCc1nnc(NC(=S)Nc2ccccc2)s1,6%,5,0.63µM*,0.63µM*,5
Cc1ccc(NC(=S)NC(C)(C)C)c([N+](=O)[O-])c1,6%,-4,7.9µM*,3.2µM*,-2
CCCCSCc1nc2ccccn2c1Br,10%,2,-5%,11µM*,4
O=C(C1=C(O)C(=O)N(CC2CCCO2)C1c1cccc(Cl)c1)c1ccco1 (stereo not drawn),1%,-15,-11%,-2%,-13
CC(Oc1ccc(Cl)cc1)C(=O)N/N=C/c1ccsc1 (stereo not drawn),0%,8,?,11µM*,4
S=c1[nH]ncn2c1cc1oc3ccccc3c12,1%,1,-18%,2.5µM*,0
COc1ccccc1Nc1nc(N)nc(CSC(=S)N2CCN(c3ccccc3)CC2)n1,-2%,-11,6%,-45%,-19
O=c1c2cc(F)ccc2[nH]c(=S)n1Cc1ccc(F)cc1,-1%,6,3.2µM*,1.4µM*,1
COCCn1c(=O)c(-c2ccccc2)nc2cnc(Oc3ccccc3)nc21,·,·,8%,14%,·
CS(=O)(=O)c1ccccc1-c1nnc(NC(=O)C2=COCCO2)o1,2%,-2,·,·,-9
SMILES,p53 reactivation,CtBP-E1A inh,Gal4-VP16 FLuc,RORg inh,Six1-Eya2 blk
COc1ccc(-c2nc3cnc(N4CCN(C)CC4)nc3n(-c3ccc(OC)cc3)c2=O)cc1,·,·,-5%,-38%,·
COc1ccc(CC(N)c2csc(Nc3nccc(C(F)(F)F)n3)n2)cc1 (stereo not drawn),·,-17,·,·,-7
CC1CCN(c2cc(N3CCN(C(=O)c4ccc(F)c(F)c4)CC3)c([N+](=O)[O-])cc2F)CC1,-1%,-9,?,?,-1
CC(C)(C)OC(=O)[C@H](Cc1ccccc1)NC(=O)c1nc[nH]c1C(=O)N[C@@H](Cc1ccccc1)C(=O)OC(C)(C)C,-2%,-17,?,7.9µM*,-9
COCCCNC(=S)N(Cc1ccccc1)Cc1ccccc1,-9%,1,?,16µM*,8
CCC(C)c1ccc(NC(=S)Nc2ccc(OC)cc2)cc1 (stereo not drawn),?,4,5.6µM*,7.1µM*,-7
Cn1c(=O)c(-c2cccs2)nc2cnc(N3CCNCC3)nc21,·,·,0%,-27%,·
CCCC[C@H]1CCCO[C@@](C(=O)NCc2ccc(C)o2)(C(F)(F)F)C1,·,·,5%,-18%,·
C[C@@H](c1ccccc1)N1C(=O)[C@H]2[C@H]3[C@H](O)[C@H](O)C/C(=N/OCc4ccccc4)[C@H]3CC[C@@H]2C1=O,·,·,0%[10 µM],1%[10 µM],·
O=Nc1c(-c2ccccc2)[nH]n(-c2ccccc2)c1=O,16%,-5,16µM*,?,-10
O=C1[C@H]2[C@H](C=CC[C@H]2C(=O)N2CCN(c3ccccc3)CC2)CCN1Cc1ccc(Cl)c(Cl)c1,·,-7,·,·,-29
COc1ccccc1-c1nnc(NC(=O)CSc2nncn2C)s1,-6%,-1,?,8.9µM*,12
O=C(O)/C=C/C(=O)Nc1ccccc1SC(F)(F)F,5%,-11,10µM*,-138%,3
O=C(Oc1ccc2c(c1)OCC2=O)c1ccc(Cl)cc1,2%,-14,0%,23%,-66*
Cc1ccc(-n2cc(CN(C)Cc3nccn3C)c(-c3ccc(F)cc3)n2)cc1,-2%,-16,?,7.9µM*,-28
C=C(C)COc1ccc(-c2[nH]ncc2-c2ccc(OC)cc2)c(O)c1,-10%,-5,?,11µM*,-15
CCCN=C(C)c1c(-c2ccccc2)[nH]n(-c2nc3ccccc3s2)c1=O,10%,2,-25%,2.5µM*,-1
CN1C(C(=O)NCc2cccc(Br)c2)CC2Cn3c(nc4cc5ccccc5cc43)C21 (stereo not drawn),1%,0,2%,24%,-7
CC(C)(C)c1ccc(/C=C/C(=O)N2CCc3ccccc3C2)cc1,-1%,5,1µM*,?,2
COC(=O)C1(C(=O)OC)C[C@H](c2ccc(OC)cc2)N(Cc2ccccc2OC)[C@@H]1c1ccccc1,·,-19,·,·,-1
CCCOc1ccc(C(=O)NC(=S)N2CCN(c3cc4c(cc3F)c(=O)c(C(=O)O)cn4CC)CC2)cc1,5%,-1,-16%,1.8µM*,0
CC(C)c1ccc(NC(=S)Nc2ccc(OC(F)(F)F)cc2)cc1,9%,12,11µM*,8.9µM*,-5
NC(=O)/C=C\C(=O)Nc1cccc(C(F)(F)F)c1,-23%,-1,13µM*,?,-5

# Source: PubChem
